Measurements from PubChem BioAssay (NCATS).
Inconclusive results are not listed. Calls of active or inactive are those of the source. Calls come from the whole dose curve; as a rule, active = well fitted curve in the direction sought with a large enough effect; inconclusive = small, poorly fitted or top-dose-only effect, or another doubt; inactive = no such curve, though single readings can be large; an effect the other way counts as inactive or inconclusive.

Key:
[1] = molecular target: ATP-dependent 6-phosphofructokinase (Trypanosoma brucei brucei) (UniProt O15648); assay: qHTS Assay to Find Inhibitors of T. brucei phosphofructokinase: hit validation (AID 492961);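 note: luminescence reports ADP formed as PFK phosphorylates fructose-6-phosphate with ATP; % is set by controls: 0 for no effect and ±100 for the full control effect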
Sequence of ATP-dependent 6-phosphofructokinase (Trypanosoma brucei brucei) (O15648 whole entry, looked up): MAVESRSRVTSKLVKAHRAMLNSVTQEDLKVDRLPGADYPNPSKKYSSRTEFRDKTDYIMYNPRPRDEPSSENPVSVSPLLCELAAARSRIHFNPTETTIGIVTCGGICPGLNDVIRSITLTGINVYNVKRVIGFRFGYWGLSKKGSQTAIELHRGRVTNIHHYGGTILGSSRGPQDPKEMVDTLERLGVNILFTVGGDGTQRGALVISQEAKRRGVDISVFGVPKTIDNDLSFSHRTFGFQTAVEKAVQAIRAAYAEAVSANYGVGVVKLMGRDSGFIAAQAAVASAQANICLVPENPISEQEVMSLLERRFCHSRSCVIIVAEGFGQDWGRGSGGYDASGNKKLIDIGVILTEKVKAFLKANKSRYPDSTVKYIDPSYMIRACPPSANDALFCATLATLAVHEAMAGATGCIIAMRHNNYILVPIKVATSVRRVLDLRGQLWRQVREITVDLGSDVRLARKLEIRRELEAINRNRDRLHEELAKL
Procedure, shortened: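 Measures ADP output of PFK (1.25 nM) at 0.1 mM ATP, 0.5 mM F6P, pH 8.0 TEA buffer with 5 mM MgCl2. No-enzyme wells define full inhibition; uninhibited enzyme wells define zero.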

[2] = molecular target: Ubiquitin carboxyl-terminal hydrolase 1 (Homo sapiens) (UniProt O94782); assay: Inhibitors of USP1/UAF1: Pilot qHTS (AID 504865);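 note: rhodamine fluorescence freed from ubiquitin-rhodamine substrate followed over time; top concentration of the series differs between compounds; % is set by controls: 0 for no effect and ±100 for the full control effect; nearly all actives have a fitted effect of over 35% in size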
Sequence of Ubiquitin carboxyl-terminal hydrolase 1 (Homo sapiens) (O94782 whole entry, looked up): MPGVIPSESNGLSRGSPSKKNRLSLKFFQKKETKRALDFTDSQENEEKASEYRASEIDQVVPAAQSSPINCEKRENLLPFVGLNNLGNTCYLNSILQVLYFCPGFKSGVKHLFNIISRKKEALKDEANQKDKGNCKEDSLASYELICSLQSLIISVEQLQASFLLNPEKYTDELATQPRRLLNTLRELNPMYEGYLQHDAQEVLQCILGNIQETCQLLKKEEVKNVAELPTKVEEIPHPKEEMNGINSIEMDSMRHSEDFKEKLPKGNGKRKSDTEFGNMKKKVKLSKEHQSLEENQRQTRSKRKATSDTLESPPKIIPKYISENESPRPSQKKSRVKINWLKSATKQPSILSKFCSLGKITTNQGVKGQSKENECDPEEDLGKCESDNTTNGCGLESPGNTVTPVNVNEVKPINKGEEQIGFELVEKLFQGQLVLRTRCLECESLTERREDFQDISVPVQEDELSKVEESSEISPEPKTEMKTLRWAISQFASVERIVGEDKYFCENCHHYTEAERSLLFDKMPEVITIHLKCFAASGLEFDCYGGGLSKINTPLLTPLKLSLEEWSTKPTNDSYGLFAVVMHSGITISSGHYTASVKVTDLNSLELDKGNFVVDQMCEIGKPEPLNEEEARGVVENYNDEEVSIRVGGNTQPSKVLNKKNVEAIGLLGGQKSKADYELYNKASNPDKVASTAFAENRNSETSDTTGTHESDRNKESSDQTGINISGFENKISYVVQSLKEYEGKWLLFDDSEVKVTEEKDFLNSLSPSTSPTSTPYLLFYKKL
Procedure, shortened: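 In 50mM HEPES pH 7.8 containing 0.5mM EDTA, 1mM TCEP, 0.1 mg/ml BSA and 0.01% Tween-20, 1nM USP1/UAF1 is exposed to compound for 15 min, then Ub-Rho (150nM final) is added and fluorescence is read over time.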

[3] = molecular target: Luciferin 4-monooxygenase (Photinus pyralis) (UniProt P08659); assay: Biochemical firefly luciferase enzyme assay for NPC (AID 624030);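 note: purified P. pyralis luciferase at 10 nM with luciferin and ATP substrate; 0% = DMSO and -100% = full luciferase inhibition by PTC124 control; nearly all actives have a fitted effect of over 70% in size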
Sequence of Luciferin 4-monooxygenase (Photinus pyralis) (P08659 whole entry, looked up): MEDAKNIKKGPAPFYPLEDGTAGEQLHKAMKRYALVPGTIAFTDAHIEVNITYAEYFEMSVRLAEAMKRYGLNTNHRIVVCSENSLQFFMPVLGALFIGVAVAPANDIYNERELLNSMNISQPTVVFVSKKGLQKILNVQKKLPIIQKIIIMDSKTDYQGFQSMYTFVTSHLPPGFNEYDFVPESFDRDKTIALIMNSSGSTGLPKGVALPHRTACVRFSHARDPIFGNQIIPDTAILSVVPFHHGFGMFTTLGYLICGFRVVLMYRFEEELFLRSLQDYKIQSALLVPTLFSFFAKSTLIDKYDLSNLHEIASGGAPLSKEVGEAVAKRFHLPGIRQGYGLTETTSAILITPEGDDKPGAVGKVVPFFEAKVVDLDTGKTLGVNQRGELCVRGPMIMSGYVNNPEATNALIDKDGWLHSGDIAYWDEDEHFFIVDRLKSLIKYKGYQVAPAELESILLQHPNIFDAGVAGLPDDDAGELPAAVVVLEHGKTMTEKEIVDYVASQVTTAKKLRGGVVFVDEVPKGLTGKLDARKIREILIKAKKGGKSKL
Procedure, shortened: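 Direct inhibition of firefly luciferase enzyme (10 nM final, 50 mM Tris Acetate) assessed by luminescence within 5 minutes. Percent activity scaled between DMSO and PTC124 positive control, with concentration-effect curves classified by fit quality and response.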

[4] = S16 Schwann cell viability assay (CellTiter-Glo assay) (AID 624031);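 note: native untransfected S16 rat Schwann cells; plate controls were DMSO-treated cells for no effect and cell-free wells for full effect; nearly all actives have a fitted effect of over 70% in size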
Procedure, shortened: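 Counter-screen for cytotoxicity: parental S16 rat Schwann cells lacking the PMP22 reporters, treated 24 h with compound, viability from cellular ATP by CellTiter-Glo luminescence, normalized to DMSO (0%) and no-cell wells.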

[5] = qHTS profiling for inhibitors of Plasmodium falciparum proliferation (AID 504749);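 note: 0% = DMSO vehicle and full inhibition = artemisinin control; nearly all actives have a fitted effect of over 60% in size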; conditions: P. falciparum in erythrocytes, SYBR Green DNA, 72 h, at 28.7 µM (top of the series)
Procedure, shortened: (§1)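 In a 72 h erythrocytic culture (37 C, humidified, 5% CO2) at 2.5% hematocrit and 0.3% starting parasitemia, compounds were tested; SYBR Green I in detergent lysis buffer stained parasite DNA overnight.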

3D7 = assay: as above; conditions: P. falciparum in erythrocytes, SYBR Green DNA, 72 h; series mostly up to 28.7 µM
Procedure, shortened: as §1

7G8 = assay: as above; conditions: P. falciparum in erythrocytes, SYBR Green DNA, 72 h; series mostly up to 28.7 µM
Procedure, shortened: as §1

AA1029 = assay: as above; conditions: P. falciparum in erythrocytes, SYBR Green DNA, 72 h; series mostly up to 28.7 µM
Procedure, shortened: as §1

AS120 = assay: as above; conditions: P. falciparum in erythrocytes, SYBR Green DNA, 72 h; series mostly up to 28.7 µM
Procedure, shortened: as §1

ATS189 = assay: as above; conditions: P. falciparum in erythrocytes, SYBR Green DNA, 72 h; series mostly up to 28.7 µM
Procedure, shortened: as §1

ATS95 = assay: as above; conditions: P. falciparum in erythrocytes, SYBR Green DNA, 72 h; series mostly up to 28.7 µM
Procedure, shortened: as §1

C2A = assay: as above; conditions: P. falciparum in erythrocytes, SYBR Green DNA, 72 h; series mostly up to 28.7 µM
Procedure, shortened: as §1

CP185 = assay: as above; conditions: P. falciparum in erythrocytes, SYBR Green DNA, 72 h; series mostly up to 28.7 µM
Procedure, shortened: as §1

CP191 = assay: as above; conditions: P. falciparum in erythrocytes, SYBR Green DNA, 72 h; series mostly up to 28.7 µM
Procedure, shortened: as §1

CP192 = assay: as above; conditions: P. falciparum in erythrocytes, SYBR Green DNA, 72 h; series mostly up to 28.7 µM
Procedure, shortened: as §1

CP194 = assay: as above; conditions: P. falciparum in erythrocytes, SYBR Green DNA, 72 h; series mostly up to 28.7 µM
Procedure, shortened: as §1

CP201 = assay: as above; conditions: P. falciparum in erythrocytes, SYBR Green DNA, 72 h; series mostly up to 28.7 µM
Procedure, shortened: as §1

CP203 = assay: as above; conditions: P. falciparum in erythrocytes, SYBR Green DNA, 72 h; series mostly up to 28.7 µM
Procedure, shortened: as §1

CP211 = assay: as above; conditions: P. falciparum in erythrocytes, SYBR Green DNA, 72 h; series mostly up to 28.7 µM
Procedure, shortened: as §1

CP215 = assay: as above; conditions: P. falciparum in erythrocytes, SYBR Green DNA, 72 h; series mostly up to 28.7 µM
Procedure, shortened: as §1

CP217 = assay: as above; conditions: P. falciparum in erythrocytes, SYBR Green DNA, 72 h; series mostly up to 28.7 µM
Procedure, shortened: as §1

CP237 = assay: as above; conditions: P. falciparum in erythrocytes, SYBR Green DNA, 72 h; series mostly up to 28.7 µM
Procedure, shortened: as §1

CP238 = assay: as above; conditions: P. falciparum in erythrocytes, SYBR Green DNA, 72 h; series mostly up to 28.7 µM
Procedure, shortened: as §1

CP247 = assay: as above; conditions: P. falciparum in erythrocytes, SYBR Green DNA, 72 h; series mostly up to 28.7 µM
Procedure, shortened: as §1

CP250 = assay: as above; conditions: P. falciparum in erythrocytes, SYBR Green DNA, 72 h; series mostly up to 28.7 µM
Procedure, shortened: as §1

CP252 = assay: as above; conditions: P. falciparum in erythrocytes, SYBR Green DNA, 72 h; series mostly up to 28.7 µM
Procedure, shortened: as §1

CP256 = assay: as above; conditions: P. falciparum in erythrocytes, SYBR Green DNA, 72 h; series mostly up to 28.7 µM
Procedure, shortened: as §1

CP260 = assay: as above; conditions: P. falciparum in erythrocytes, SYBR Green DNA, 72 h; series mostly up to 28.7 µM
Procedure, shortened: as §1

CP262 = assay: as above; conditions: P. falciparum in erythrocytes, SYBR Green DNA, 72 h; series mostly up to 28.7 µM
Procedure, shortened: as §1

CP265 = assay: as above; conditions: P. falciparum in erythrocytes, SYBR Green DNA, 72 h; series mostly up to 28.7 µM
Procedure, shortened: as §1

CP266 = assay: as above; conditions: P. falciparum in erythrocytes, SYBR Green DNA, 72 h; series mostly up to 28.7 µM
Procedure, shortened: as §1

CP268 = assay: as above; conditions: P. falciparum in erythrocytes, SYBR Green DNA, 72 h; series mostly up to 28.7 µM
Procedure, shortened: as §1

CP269 = assay: as above; conditions: P. falciparum in erythrocytes, SYBR Green DNA, 72 h; series mostly up to 28.7 µM
Procedure, shortened: as §1

CP286 = assay: as above; conditions: P. falciparum in erythrocytes, SYBR Green DNA, 72 h; series mostly up to 28.7 µM
Procedure, shortened: as §1

CP291 = assay: as above; conditions: P. falciparum in erythrocytes, SYBR Green DNA, 72 h; series mostly up to 28.7 µM
Procedure, shortened: as §1

CP297 = assay: as above; conditions: P. falciparum in erythrocytes, SYBR Green DNA, 72 h; series mostly up to 28.7 µM
Procedure, shortened: as §1

CP305 = assay: as above; conditions: P. falciparum in erythrocytes, SYBR Green DNA, 72 h; series mostly up to 28.7 µM
Procedure, shortened: as §1

CP315 = assay: as above; conditions: P. falciparum in erythrocytes, SYBR Green DNA, 72 h; series mostly up to 28.7 µM
Procedure, shortened: as §1

CP325 = assay: as above; conditions: P. falciparum in erythrocytes, SYBR Green DNA, 72 h; series mostly up to 28.7 µM
Procedure, shortened: as §1

CP329 = assay: as above; conditions: P. falciparum in erythrocytes, SYBR Green DNA, 72 h; series mostly up to 28.7 µM
Procedure, shortened: as §1

CP335 = assay: as above; conditions: P. falciparum in erythrocytes, SYBR Green DNA, 72 h; series mostly up to 28.7 µM
Procedure, shortened: as §1

DFO2036 = assay: as above; conditions: P. falciparum in erythrocytes, SYBR Green DNA, 72 h; series mostly up to 28.7 µM
Procedure, shortened: as §1

DIV14 = assay: as above; conditions: P. falciparum in erythrocytes, SYBR Green DNA, 72 h; series mostly up to 28.7 µM
Procedure, shortened: as §1

DIV17 = assay: as above; conditions: P. falciparum in erythrocytes, SYBR Green DNA, 72 h; series mostly up to 28.7 µM
Procedure, shortened: as §1

DIV30 = assay: as above; conditions: P. falciparum in erythrocytes, SYBR Green DNA, 72 h; series mostly up to 28.7 µM
Procedure, shortened: as §1

Dd2 = assay: as above; conditions: P. falciparum in erythrocytes, SYBR Green DNA, 72 h; series mostly up to 28.7 µM
Procedure, shortened: as §1

ECU = assay: as above; conditions: P. falciparum in erythrocytes, SYBR Green DNA, 72 h; series mostly up to 28.7 µM
Procedure, shortened: as §1

FAB9 = assay: as above; conditions: P. falciparum in erythrocytes, SYBR Green DNA, 72 h; series mostly up to 28.7 µM
Procedure, shortened: as §1

GB4 = assay: as above; conditions: P. falciparum in erythrocytes, SYBR Green DNA, 72 h; series mostly up to 28.7 µM
Procedure, shortened: as §1

HB3 = assay: as above; conditions: P. falciparum in erythrocytes, SYBR Green DNA, 72 h; series mostly up to 28.7 µM
Procedure, shortened: as §1

ICS = assay: as above; conditions: P. falciparum in erythrocytes, SYBR Green DNA, 72 h; series mostly up to 28.7 µM
Procedure, shortened: as §1

JCK = assay: as above; conditions: P. falciparum in erythrocytes, SYBR Green DNA, 72 h; series mostly up to 28.7 µM
Procedure, shortened: as §1

N140 = assay: as above; conditions: P. falciparum in erythrocytes, SYBR Green DNA, 72 h; series mostly up to 28.7 µM
Procedure, shortened: as §1

P93_24 = assay: as above; conditions: P. falciparum in erythrocytes, SYBR Green DNA, 72 h; series mostly up to 28.7 µM
Procedure, shortened: as §1

P94_40 = assay: as above; conditions: P. falciparum in erythrocytes, SYBR Green DNA, 72 h; series mostly up to 28.7 µM
Procedure, shortened: as §1

PAD = assay: as above; conditions: P. falciparum in erythrocytes, SYBR Green DNA, 72 h; series mostly up to 28.7 µM
Procedure, shortened: as §1

PC15 = assay: as above; conditions: P. falciparum in erythrocytes, SYBR Green DNA, 72 h; series mostly up to 28.7 µM
Procedure, shortened: as §1

PC26 = assay: as above; conditions: P. falciparum in erythrocytes, SYBR Green DNA, 72 h; series mostly up to 28.7 µM
Procedure, shortened: as §1

PC49 = assay: as above; conditions: P. falciparum in erythrocytes, SYBR Green DNA, 72 h; series mostly up to 28.7 µM
Procedure, shortened: as §1

SC27B = assay: as above; conditions: P. falciparum in erythrocytes, SYBR Green DNA, 72 h; series mostly up to 28.7 µM
Procedure, shortened: as §1

TAB109 = assay: as above; conditions: P. falciparum in erythrocytes, SYBR Green DNA, 72 h; series mostly up to 28.7 µM
Procedure, shortened: as §1

TAB113 = assay: as above; conditions: P. falciparum in erythrocytes, SYBR Green DNA, 72 h; series mostly up to 28.7 µM
Procedure, shortened: as §1

TAB165 = assay: as above; conditions: P. falciparum in erythrocytes, SYBR Green DNA, 72 h; series mostly up to 28.7 µM
Procedure, shortened: as §1

W2 = assay: as above; conditions: P. falciparum in erythrocytes, SYBR Green DNA, 72 h; series mostly up to 28.7 µM
Procedure, shortened: as §1

C[C@@H]1C(SC2Cn3cnc[n+]3C2)=C(C(=O)[O-])N2C(=O)[C@H]([C@@H](C)O)[C@@H]12 (stereo not given in full)
inactive: Potency [1] | Potency [2] | Potency [3] | Potency [4] | activity, negative = inhibition ([5]; parasite line A) 6.33% | activity, negative = inhibition ([5]; parasite line B) 11.1% | Potency (3D7) | Potency (7G8) | Potency (AA1029) | Potency (AS120) | Potency (ATS189) | Potency (ATS95) | Potency (C2A) | Potency (CP185) | Potency (CP191) | Potency (CP192) | Potency (CP194) | Potency (CP201) | Potency (CP203) | Potency (CP211) | Potency (CP215) | Potency (CP217) | Potency (CP237) | Potency (CP238) | Potency (CP247) | Potency (CP250) | Potency (CP252) | Potency (CP256) | Potency (CP260) | Potency (CP262) | Potency (CP265) | Potency (CP266) | Potency (CP268) | Potency (CP269) | Potency (CP286) | Potency (CP291) | Potency (CP297) | Potency (CP305) | Potency (CP315) | Potency (CP325) | Potency (CP329) | Potency (CP335) | Potency (DFO2036) | Potency (DIV14) | Potency (DIV17) | Potency (DIV30) | Potency (Dd2) | Potency (ECU) | Potency (FAB9) | Potency (GB4) | Potency (HB3) | Potency (ICS) | Potency (JCK) | Potency (N140) | Potency (P93_24) | Potency (P94_40) | Potency (PAD) | Potency (PC15) | Potency (PC26) | Potency (PC49) | Potency (SC27B) | Potency (TAB109) | Potency (TAB113) | Potency (TAB165) | Potency (W2)
